In paper PMC4336329 (PLoS ONE, 2015):
Out of some 310,000 compounds screened, about 14,000 (4.5%) showed an effect of 50% or more. Effects have a minus sign here. The entries come from a sample that favours strong results as a whole.

target: human ether-à-go-go-related gene (hERG) potassium channel (human, UniProt Q12809); experiment: primary screen, population patch clamp on CHO cells stably expressing hERG; higher = less effect of the substance
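Further: peak tail current of the secondary pulse compared with the same well before compound.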

Sequence of human ether-à-go-go-related gene (hERG) potassium channel (Q12809 whole entry, looked up): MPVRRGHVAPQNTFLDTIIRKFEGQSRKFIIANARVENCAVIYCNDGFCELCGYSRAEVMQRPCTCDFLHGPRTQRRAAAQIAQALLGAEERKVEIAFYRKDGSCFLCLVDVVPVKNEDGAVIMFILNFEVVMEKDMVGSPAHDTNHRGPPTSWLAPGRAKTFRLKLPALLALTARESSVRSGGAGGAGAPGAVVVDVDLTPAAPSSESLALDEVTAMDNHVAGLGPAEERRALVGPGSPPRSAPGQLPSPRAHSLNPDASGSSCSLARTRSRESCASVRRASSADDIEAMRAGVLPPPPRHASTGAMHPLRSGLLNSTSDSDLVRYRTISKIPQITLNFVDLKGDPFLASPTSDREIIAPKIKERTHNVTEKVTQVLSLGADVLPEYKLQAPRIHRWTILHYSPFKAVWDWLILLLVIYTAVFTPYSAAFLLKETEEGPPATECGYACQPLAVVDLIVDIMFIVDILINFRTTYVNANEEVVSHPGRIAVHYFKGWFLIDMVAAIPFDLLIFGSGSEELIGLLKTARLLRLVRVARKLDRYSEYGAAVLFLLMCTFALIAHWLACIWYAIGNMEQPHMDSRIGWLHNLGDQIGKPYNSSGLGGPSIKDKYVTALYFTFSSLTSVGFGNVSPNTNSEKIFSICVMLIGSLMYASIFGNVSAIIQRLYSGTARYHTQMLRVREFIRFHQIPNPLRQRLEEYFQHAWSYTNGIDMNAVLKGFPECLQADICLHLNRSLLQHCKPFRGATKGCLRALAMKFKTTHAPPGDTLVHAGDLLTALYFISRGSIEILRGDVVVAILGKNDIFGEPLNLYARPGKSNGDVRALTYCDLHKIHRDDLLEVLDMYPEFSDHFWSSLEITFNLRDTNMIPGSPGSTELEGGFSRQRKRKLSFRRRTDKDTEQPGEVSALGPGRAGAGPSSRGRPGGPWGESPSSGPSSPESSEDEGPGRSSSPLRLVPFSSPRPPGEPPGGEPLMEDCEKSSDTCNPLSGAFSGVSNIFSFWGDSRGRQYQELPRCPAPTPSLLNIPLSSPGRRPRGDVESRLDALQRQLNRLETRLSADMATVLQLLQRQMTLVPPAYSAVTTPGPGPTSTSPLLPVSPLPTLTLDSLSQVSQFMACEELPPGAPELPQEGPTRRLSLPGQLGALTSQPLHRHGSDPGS

Point of comparison: `COC(=O)c1ccc(Oc2cc(C)nc(-n3nc(C)cc3C)n2)cc1`, “hERG current change (%, negative = inhibition) at 10uM” value -22.4%. Against it:
- COc1ccc(C(CC(=O)Nc2cc(OC)cc(OC)c2)n2cccc2)cc1 (stereo not drawn) — higher, 2.58%
- Nc1ccc(N2CCOCC2)c(Cl)c1 — higher, 1.49%
- CC(=O)Nc1ccc(S(=O)(=O)Nc2nc(CN3CCOCC3)nc3sc4c(c23)CCCC4)cc1 — higher, -4%
- CCOc1ccc(N(CC(=O)NCC2CCCO2)C(=O)CCC(=O)Nc2nccs2)cc1 (stereo not drawn) — higher, 2.69%
- Cc1nn2c(-c3cccc(NC(=O)c4ccco4)c3)nnc2c2ccccc12 — higher, -5.38%
- Cc1ccc(OCCCCCCN2CCNCC2)c(Br)c1.O=C(O)C(=O)O — lower, -30.3%
- CNCCCOc1ccc(C)cc1Br.O=C(O)C(=O)O — higher, -10.9%
- Cc1ccc(OCCOCCN2CCCC2)c(Br)c1.O=C(O)C(=O)O — lower, -24.7%
- Cc1ccc(C(C)C)c(OCCCCN2CCNCC2)c1.O=C(O)C(=O)O — higher, -6.77%
- Cc1ccc(OCCCCN2CCCCC2)c(Br)c1.O=C(O)C(=O)O — lower, -62.6%
- Cc1ccc(OCCCCN2CCC(C)CC2)c(Br)c1.O=C(O)C(=O)O — lower, -63.1%
- COC(=O)/C(=C1/Oc2ccc(C)cc2S1)C(F)(F)F — higher, 32.8%
- CC(C)(C)c1ccc(N2C(=N)SCC2=O)cc1 — higher, -0.538%
- Cc1ccc(N2C(=N)SCC2=O)cc1Cl — lower, -70.6%
- N=C1SCC(=O)N1c1ccc(Cl)cc1 — higher, 8.91%
- Cc1oc2c(c1C(=O)N1CCOCC1)C(=O)c1ccccc1C2=O — higher, 5.25%
- CC(=O)N1CCc2cc(S(=O)(=O)NC(Cc3ccccc3)C(=O)NCCN3CCCCC3C)ccc21 (stereo not drawn) — higher, 5.72%
- O=C(Cc1ccc(Br)cc1)NCCc1ccc(F)cc1 — higher, 11.3%
- CCc1ccc(CNCCc2ccc(F)cc2)cc1 — lower, -72.8%
- CCc1ccc(CNCCc2ccccc2F)cc1 — lower, -67.7%
- Cc1ccccc1CCNCc1ccc(Br)cc1 — lower, -53.6%
- Cl.c1ccc(CCNCc2ccccc2)cc1 — higher, -9.4%
- Fc1ccc(CNCc2ccc(Br)cc2)cc1 — lower, -28.5%
- Cc1ccc(CNCCc2ccccc2F)cc1.Cl — lower, -31.8%
- Fc1ccc(CNCCc2ccccc2F)cc1 — higher, -2.59%
- Fc1ccc(CCNCc2ccc(Br)cc2)cc1 — lower, -53.8%
- CCc1ccc(CNCc2ccc(F)cc2)cc1 — higher, -21%
- Fc1ccccc1CCNCc1ccccc1 — higher, 5.42%
- Fc1ccc(CNCCc2ccccc2)cc1.O=C(O)C(=O)O — higher, -18.2%
- Cc1cccc(-n2ncc3c2CCCC3NC(=O)Cc2c(C)noc2C)c1C (stereo not drawn) — higher, 15.9%
- COc1ccc(/C=C2\SC(=S)N(CCCC(=O)NC3CCCC3)C2=O)cc1OC — higher, -12.2%
- Cc1nn(CCCC(=O)O)c(C)c1[N+](=O)[O-] — higher, 12.3%
- O=C(COc1ccc(S(=O)(=O)NC2CCCCC2)cc1)NCCC1=CCCCC1 — higher, 2.33%
- CCN(CC)S(=O)(=O)c1ccc(NC(=O)COC(=O)c2ccc(NC(=O)CC#N)cc2)cc1 — higher, 20.5%
- CCn1c(Cc2ccccc2)nnc1SCC(=O)OC(C)C — higher, 0.117%
- CCNC(=O)C1CC(=O)N(c2ccc(Br)cc2)C1 (stereo not drawn) — higher, 2.64%
- CC1(C)Cc2c(sc3nc(NCCN4CCOCC4)n4ncnc4c23)CO1 — higher, -5.72%
- N/C(=N\OC(=O)CSc1ccccc1)c1ccncc1 — higher, 0.55%
- CC1CC(C)CN(C(=O)c2cc(S(=O)(=O)N3CCCCC3)ccc2Cl)C1 (stereo not drawn) — lower, -37.7%
- Cc1ccc(NN2C(=O)C=C(c3ccc(Cl)cc3)C2=O)cc1 — higher, 13.9%
- CCCCCNCc1ccc(Br)cc1.Cl — lower, -33.3%
- CCCCCCNCc1ccc(Br)cc1.Cl — lower, -61.7%
- CCCCCCNCc1cccc(Br)c1.Cl — higher, -11.3%
- CCN(CC)c1ccc(CNCCc2ccccc2F)cc1.Cl — higher, -5.46%
- Cl.Fc1ccc(CCNCc2cccc(Cl)c2)cc1 — higher, -16.5%
- CCN(CC)c1ccc(CNCCc2ccc(F)cc2)cc1.Cl — lower, -58.8%
- O=C(NCCO)c1ccc2[nH]c3c(c2c1)CCCC3 — higher, -0.0914%
- Cc1nc(COC(=O)c2c(C)nn(-c3ccccc3)c2C)cs1 — higher, -2.05%
- Cc1ccc(C(=O)C(C)OC(=O)Cc2c[nH]c3ccccc23)cc1 (stereo not drawn) — higher, 1.64%
- CN(CC(=O)NCC(=O)Nc1ccc(F)cc1)C1CCS(=O)(=O)C1 (stereo not drawn) — higher, 13.3%
- O=C(NC1CCCCCC1)c1ccc(CN2CCOCC2)cc1 — higher, 11.3%
- Cc1ccc(CNC(=O)c2ccccc2-n2cnnn2)cc1 — higher, 9.73%
- O=C(NC(=S)NC1CCCCCCCCCCC1)c1cccnc1 — higher, -4.46%
- O=C(NCCN1CCN(C(=O)c2ccc(F)cc2)CC1)c1ccc(F)cc1 — lower, -70.1%
- O=C(NCCNC(=O)c1ccc(F)cc1)c1ccc(F)cc1 — higher, 0.397%
- O=C(NCCN1CCN(C(=O)c2ccc(Br)cc2)CC1)c1ccc(Br)cc1 — lower, -71.3%
- O=C(NCCN1CCOCC1)c1ccc(F)cc1 — higher, 1.66%
- COc1ccc(C(=O)NCCCN2CCOCC2)cc1 — higher, -1.82%
- O=C(NCCCN1CCOCC1)c1ccc(Br)cc1 — higher, -13.7%
- Cl.O=C(NCCN1CCCC1)c1ccc(Br)cc1 — higher, -11.9%
- COc1ccc(C(=O)NCCN2CCCC2)cc1.Cl — higher, 3.56%
- COc1ccc(C(=O)NCCN2CCN(C(=O)c3ccc(OC)cc3)CC2)cc1 — lower, -75.2%
- CC(O)CNc1cnccn1 (stereo not drawn) — higher, 8.76%
- Cc1cc(C)c(N(C(=O)c2csnn2)C(C(=O)NC(C)(C)C)c2ccncc2)c(C)c1 (stereo not drawn) — higher, 9.01%
- O=C(c1ccco1)N1CCN(S(=O)(=O)c2ccc3c(c2)OCCO3)CC1 — higher, -0.283%
- CC(=O)Nc1ccc(SCC(=O)Nc2oc(C)c3c(C)n[nH]c(=O)c23)cc1 — higher, 8.72%
- CCn1c(C)[n+](CCOCC[n+]2c(C)n(CC)c3cc(Cl)c(Cl)cc32)c2cc(Cl)c(Cl)cc21.[I-] — higher, 6.82%
- CCn1c(/C=C/Nc2ccccc2)[n+](CC)c2cc(Cl)c(Cl)cc21.[I-] — lower, -79.3%
- CCn1c(/C=C/N(C(C)=O)c2ccccc2)[n+](CCCS(=O)(=O)[O-])c2cc(Cl)c(Cl)cc21 — higher, 19.9%
- Cc1n(C)c2cc(Cl)ccc2[n+]1Cc1ccccc1.[I-] — higher, -3.49%
- CCn1c(/C=C/Nc2ccccc2)[n+](CC)c2ccc(Cl)cc21.[I-] — lower, -78.6%
- CCn1c(/C=C/N(C(C)=O)c2ccccc2)[n+](CC)c2ccc(Cl)cc21.[I-] — higher, 2.3%
- CC(=O)c1ccc(Oc2cc(C)nc(-n3nc(C)cc3C)n2)cc1 — lower, -59.9%
- CC(=O)c1ccc(Oc2cc(C)nc(N3CCOCC3)n2)cc1 — higher, -13.3%
- COc1cccc(OC)c1C(=O)N1CCN(Cc2ccccc2C)CC1 — higher, -0.823%
- O=C1C2C3C=CC(C2C(=O)N1C1CCCCC1)C1C(=O)N(C2CCCCC2)C(=O)C31 (stereo not drawn) — higher, 14.7%
- COc1ccc(C2c3ccc(O)cc3Oc3ncn(CCN4CCOCC4)c(=N)c32)cc1OC (stereo not drawn) — higher, -11.8%
- COc1ccc(C2c3ccc(O)cc3Oc3ncn(CCCO)c(=N)c32)cc1OC (stereo not drawn) — higher, -6.28%
- COc1ccc(C2c3c(ncn(Cc4ccco4)c3=N)Oc3ccc4ccccc4c32)cc1 (stereo not drawn) — higher, -7.04%
- COc1ccc(C2c3ccc(O)cc3Oc3ncn(CCN4CCOCC4)c(=N)c32)cc1 (stereo not drawn) — lower, -28.1%
- COc1ccc(C2c3ccc(O)cc3Oc3ncn(Cc4ccco4)c(=N)c32)cc1OC (stereo not drawn) — lower, -74.4%
- COc1ccc(C2c3ccc(O)cc3Oc3ncn(CCCO)c(=N)c32)cc1 (stereo not drawn) — lower, -22.8%
- COc1ccc(C2c3ccc(O)cc3Oc3ncn(Cc4ccco4)c(=N)c32)cc1 (stereo not drawn) — lower, -71.9%
- COc1ccc(C2c3ccc(O)cc3Oc3ncn(Cc4ccccc4)c(=N)c32)cc1OC (stereo not drawn) — lower, -51.7%
- COc1ccc(C2c3ccc(O)cc3Oc3ncn(CC(C)C)c(=N)c32)cc1 (stereo not drawn) — lower, -69.8%
- CC(=O)c1cccc(NC(=O)c2ccc(NC(=O)CC3SC(N4CCCCC4)=NC3=O)cc2)c1 (stereo not drawn) — higher, 10.3%
- COc1ccc(-n2nc(C(=O)NCC(=O)NCCN(C)C)c3ccccc3c2=O)cc1 — higher, 10.7%
- Nc1ncn[nH]1 — higher, 13.5%
- COc1ccccc1NC(=S)NC(NC(=O)CC(C)C)C(Cl)(Cl)Cl (stereo not drawn) — higher, 22.2%
- CC1=NN(C(=O)c2ccc(Cn3cc(Br)c([N+](=O)[O-])n3)o2)C(O)(C(F)(F)F)C1 (stereo not drawn) — higher, -16.6%
- CN(CCOc1ccccc1)C(=O)CCc1c[nH]c2ccccc12.Cl — higher, -0.585%
- CCOc1ccc(C(=O)NN2C(=O)C3C4C=CC(O4)C3C2=O)cc1 (stereo not drawn) — higher, -14%
